Marburg entry inh: blocks Marburg virus binding to or entry into cells; Marburg virus pseudotyped entry inhibition, cell reporter; Potency, µM (highest dose often 37.8 µM), for the others: at the highest dose activity change, negative = inhibition, actives largely listed as inhibitors; hit rate 1.8% among 300,000; AID 540276; calls by dose curve; tested in HEK293 cells; also: potency is read from the fitted curve at half-maximal effect
Vaccinia Venus: vaccinia inhibition (Venus reporter); Vaccinia virus Venus reporter expression, fluorescence; Potency, µM (highest dose often 36.5 µM), for the others: at the top dose activity change, negative = inhibition, most hits filed as inhibitors; hit rate 0.46% among 330,000; AID 720580; calls by dose curve; tested in A549 cells; also: potency is read from the fitted curve at half-maximal effect; nearly all actives have a fitted effect of over 30% in size
HCMV antiviral: blocks human cytomegalovirus replication | activity change, negative = inhibition, % at 57.5 µM | hit rate 4.5% among 410,000 | HFF cells, HCMV-luciferase reporter, 72 h; hits give low values | AID 1259415; in the data active = activity change below about -60%; inconclusive = no clear call, values can overlap the other calls; inactive = above about -39%
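HFF cells seeded 16 h at 37C, treated with compounds, infected with luciferase-reporter HCMV at MOI 1 PFU/cell; luciferase read at 72 h post infection, normalized to buffer-only and Salinomycin controls.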
FMDV inh: foot and mouth disease virus antiviral activity; AID 1159524; FMDV antiviral cell-based qHTS; Potency, µM (titrated, usually from 57.9 µM), without a hit: top-dose activity change, negative = inhibition, usual class: inhibitors; hit rate 1.2% among 410,000; calls by dose curve; tested in HEK293T cells; also: read-out not given here; potency is read from the fitted curve at half-maximal effect; nearly all actives have a fitted effect of over 45% in size
Lassa entry inh: blocks Lassa virus binding to or entry into cells; Lassa virus pseudotype entry inhibition, cell reporter; Potency, µM (titrated, usually from 37.9 µM), inactives show top-dose activity change, negative = inhibition, usual class: inhibitors; hit rate 1.2% among 300,000; AID 540256; calls by dose curve; tested in HEK293 cells; also: potency is read from the fitted curve at half-maximal effect; nearly all actives have a fitted effect of over 50% in size
Vaccinia mCherry: inhibitors of vaccinia virus infection (mCherry reporter signal) | Vaccinia virus mCherry reporter infection, fluorescence | Potency, µM (highest dose often 36.5 µM), without a hit: at the top dose activity change, negative = inhibition, actives largely listed as inhibitors | hit rate 0.63% among 310,000 | AID 720579; calls by dose curve; tested in A549 cells; also: potency is read from the fitted curve at half-maximal effect; nearly all actives have a fitted effect of over 35% in size
Starred values were filed as active, the others as inactive; i = inactive; u = inconclusive; x = not tested or not shown; + = active, no number; ! = a repeat was not active; [ ] = another dose, or the depositor's remark. Only some compounds are listed: those with a hit (about 6.5% of all), similar ones and a draw of the others. % is scaled to controls: 0 for no effect and ±100 for the full control effect.

SMILES	Marburg entry inh	Vaccinia Venus	HCMV antiviral	FMDV inh	Lassa entry inh	Vaccinia mCherry
Cc1ccc(/C=C2\Oc3cc(OC(=O)N4CCOCC4)ccc3C2=O)cc1	3%	-5%	45	14%	6%	-13%
Cc1cccc(-n2ncc3c2CCCC3NC(=O)CN2CCOC2=O)c1C (centres undefined)	x	x	-4	-25%	x	x
CCOC(=O)c1c(NC(=O)CN2CCN(C(=O)c3ccco3)CC2)sc(C)c1C	u	u	-3	-25%	11µM*	u
CCNC(=O)CSc1nnc(CN2CCCCCC2=O)n1-c1ccccn1	2%[46.1 µM]	-5%	11	-2%	-3%	7%
Cc1cc(N2CCN(C)CC2)nc2ccc(NC(=O)Nc3ccccc3Br)cc12	x	-17%	-95*	19%	u	-23%
Cc1ccc(NC(=O)c2nn(C34CC5CC(CC(C5)C3)C4)cc2[N+](=O)[O-])cc1	u	x	-76*	57%	-18%	x
COc1cc2nc(NC3CCN(C)CC3)nc(NC3CCN(C)CC3)c2cc1OC	x	-20%	x	x	x	-7%
COc1cc([C@H]2NC(=O)C[C@H]2C(=O)OCc2ccccc2)ccc1OC(C)C	x	x	-15	x	x	x
CCCCCOc1ccc(C(=O)C(c2ccccc2)N2CCOCC2)cc1 (centres undefined)	u	-20%	u	u	u	-26%
COc1ccc(-c2cn[nH]c2-c2ccc(OCc3ccccc3)cc2O)cc1OC	u	u	-37	u	u	11µM*
CC(NS(=O)(=O)c1ccc(Br)cc1)C(=O)NCc1ccco1 (centres undefined)	1%	-19%	-73*	19%	0%	i
O=[N+]([O-])c1ccc2nc(-c3ccc(Cl)cc3)[nH]c2c1	u	x	-62*	-8%	u	x
Oc1ccc(/C=N/Nc2ncc(Br)cn2)c(O)c1	u	u	124	10%	u	2.5µM*
O=C(Nc1cccc(C(F)(F)F)c1)c1ccc2sc([C@H]3C[C@H](O)[C@@H](CO)O3)nc2c1	x	u	-91*	20µM*	x	u
CCC(=O)N(Cc1cccs1)[C@@H]1CCOC(C)(C)C1	-16%[46.1 µM]	x	x	x	x	x
O=C(Nc1cccc2cccnc12)c1cccc([N+](=O)[O-])c1	x	x	35	60%	x	x
CCC(=O)Nc1cccc(C(=O)/C=C/c2cc(Br)ccc2OC)c1	u	u	-104*	8.9µM*	11µM*	u
N[C@@H](Cc1cc(-c2ccc(Cl)cc2Cl)cc(CP(=O)(O)O)c1O)C(=O)O	x	x	x	-5%	x	x
Cn1cnc2c(ncn2[C@@H]2O[C@H](CO)[C@@H](O)[C@H]2O)c1=N	x	-10%	x	21%	x	-3%
Cc1c(CCOC(=O)C2C3CC4CC(C3)CC2C4)sc[n+]1CC(=O)c1ccc(Br)cc1 (centres undefined)	u	u	-103*!	u	-23%	x
O=S(=O)(NC1CCCCC1N1CCCCC1)c1ccccc1 (centres undefined)	x	x	-33	-20%	x	x
O=C(CCCC1=NS(=O)(=O)c2ccccc2N1)N1CCN(c2ccccc2)CC1	-14%	x	11	-9%	-9%	x
Cn1nnnc1Sc1ncnc2scc(-c3ccccc3C(F)(F)F)c12	x	x	-83*	u	x	x
Clc1ccc(/C=C/c2ccncc2)cc1Cl	x	u	x	x	x	4.5µM*
O=c1[nH]c2ccccc2cc1CN(c1ccccc1)S(=O)(=O)c1ccccc1	u	-20%	-64*	0%	17%	i
SMILES	Marburg entry inh	Vaccinia Venus	HCMV antiviral	FMDV inh	Lassa entry inh	Vaccinia mCherry
COc1ccc(S(=O)(=O)n2nc(-c3ccc(Cl)cc3)cc2N)cc1OC	x	-16%	u	-13%	x	-24%
CC1CCc2sc(C(=O)N/N=C/c3ccc(O)cc3)cc2C1 (centres undefined)	x	-18%	-64*	9%	x	u
CC#CCN1c2ccccc2[C@]23CCC(=O)N(Cc4cccc(C(F)(F)F)c4)C2=NC(C(=O)OC)=C(C(=O)OC)[C@H]13	19%[14.2 µM]	x	x	x	x	x
COc1ccc(Nc2nc(NC(C)(C)C)nc(N3CCOCC3)n2)c(OC)c1	13µM*	x	-61*	0%	-7%	x
O=C(O)CCc1ccc(-c2ccc(F)cc2)n1CC(=O)O	0%	-14%	-29	-13%	14%	x
COc1cccc(NS(=O)(=O)c2cc3c(cc2C)N(C)CCO3)c1	x	-19%	-8	55%	x	-11%
COc1cc(CNc2ncnc3c2ncn3[C@H]2CN(Cc3ccc(-c4ccccc4)cc3)C[C@@H](CO)O2)cc(OC)c1OC	x	u	-66*	u	x	13µM*
COc1cc(OC)cc(C(=O)N[C@H](C(=O)OCC(=O)Nc2ccc(C)cc2C)C(C)C)c1	2%	-8%	-90*	-8%	-15%	-20%
CC(C)C[C@@H]1COc2cccc(NN3CCN(C)CC3)c2S(=O)(=O)N1	x	x	x	x	-1%[46.1 µM]	x
COc1ccc(-[n+]2c(C)cc(/C=C3\Sc4ccccc4N3C)cc2C)cc1	x	x	-99*	u	x	x
COc1cccc(NS(=O)(=O)c2cc(-c3cnc(C4CC4)o3)ccc2C)c1	x	u	-89*	23%	u	u
Cc1noc(C)c1NC(=O)N(C)C[C@H]1OCc2cn(nn2)CCCC(=O)N([C@H](C)CO)C[C@@H]1C	x	x	-7	x	x	x
Cc1ccccc1CC1(CO)CCCN(Cc2ccc(C#CC(C)(C)O)cc2)C1 (centres undefined)	u	-15%	-27	15%	0%[46.1 µM]	-16%
COc1ccccc1Nc1nc(N2CCOCC2)nc(N2CCOCC2)n1	4µM*	-15%	u	-6%	-9%[46.1 µM]	-24%
CCOC(=O)C1CCN(c2c(NCc3ccc(C(=O)NCCOC)cc3)c(=O)c2=O)CC1	u	-17%	u	-13%	-3%	x
O=[N+]([O-])c1ccc(-c2csc(Nc3ccccc3)n2)cc1	x	-24%	x	x	x	-22%
COc1cc(/C=C2/SC(=S)N(CCC(=O)N3CCN(C)CC3)C2=O)cc(OC)c1OC	x	u	u	0%	x	10µM*
Cc1c(C)n(CCc2ccccc2)c2ncnc(NCCCO)c12	x	x	99	27%	x	x
COc1ccc(-n2c(=O)c(-c3cccs3)nc3cnc(N(C)C)nc32)cc1	x	x	x	-11%	x	x
Cc1cc(N2CCN(C(=O)c3ccco3)CC2)c2ccccc2n1	x	x	-13	-9%	x	x
CNC(=O)[C@H]1O[C@@H](n2cnc3c(NCc4ccc(N)cc4)ncnc32)[C@H](O)[C@H]1O	41%	x	x	x	x	x
N=c1n(CCO)c2ccccc2n1CCOc1ccc(F)cc1	-6%[46.1 µM]	-4%	-5	-24%	20%[46.1 µM]	-17%
COc1cc(C2CC(=O)Nc3c2c(=O)[nH]c2nc4ccccc4n32)ccc1O (centres undefined)	4%[46.1 µM]	-4%	-7	2%	12%[46.1 µM]	-5%
Cc1cc(C)c2sc(NC(=O)c3ccc(S(=O)(=O)N4CCOCC4)cc3)nc2c1	x	-15%	-2	u	-1%[46.1 µM]	-14%
CNc1ccc(/C=C2\C=Cc3ccccc32)cc1Br	x	-23%	x	x	x	u
C#CC1(N2CCCCC2)CCCCC1	x	-4%	-62*	-30%	x	i

Bioassay records as filed in PubChem BioAssay.
